Assay outcomes (PubChem BioAssay)
ELG1 DNA repair: qHTS screen for small molecules that inhibit ELG1-dependent DNA repair in human embryonic kidney (HEK293T) cells expressing luciferase-tagged ELG1 | HEK293T ELG1-luciferase reporter, luminescence, 16 h; DNA damage induced by 5-fluorouridine | Potency, µM (highest dose often 46.1 µM), most hits filed as inhibitors | 330,000 compounds, 2.3% hits | AID 504467, 2011; note: nearly all actives have a fitted effect of over 55% in size
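Reporter activity after DNA damage by 5-fluorouridine is monitored. Compound-treated cells incubate 16 hr at 37 °C, then ONE-Glo is added for 30 min before luminescence reading.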
BRCA1 expr act: qHTS Assay to Identify Small Molecule Activators of BRCA1 Expression. MCF7-BRCA1-FFLuc reporter, luminescence, 48 h; response scale: scaled: vehicle 0%, 10 µM genistein 100%. AID 624202, 2012. 380,000 compounds, 1.1% hits. Potency, µM (highest dose often 46.1 µM), hits mostly activators; note: nearly all actives have a fitted effect of over 80% in size
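MCF7-BRCA1-FFLuc cells, 2000/well in phenol-red-free MEM, attached 2 h then treated 48 h at 37 C. Luciferase luminescence read 15 min after reagent; normalized to genistein maximum activation (10microM) and DMSO, concentration-response fitted.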
RORg inh: qHTS for inhibitors of ROR gamma transcriptional activity; Drosophila S2 Gal4-RORgamma UAS-luciferase reporter, 20 h; Potency, µM (titrated, usually from 53.6 µM), most hits filed as inhibitors; 310,000 compounds, 5.4% hits; AID 2551, 2010; note: nearly all actives have a fitted effect of over 60% in size
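Schneider cells (Drosophila), stable Gal4 DBD–ROR gamma + UAS-luc; 1 hr cmpd preincubation; Cu2+ induction 700 uM final; 20 hr ambient; luminescence.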
p53 reactivation: qHTS assay for re-activators of p53 using a Luc reporter | H1299 p53-A138V BP100-luciferase reporter, luminescence, 24 h | Potency, µM (titrated, usually from 92.2 µM), actives largely listed as activators | 320,000 compounds, 0.063% hits | AID 504706, 2011; note: nearly all actives have a fitted effect of over 45% in size
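p53-null H1299 cells stably carrying temperature-sensitive p53-A138V and a BP100-luciferase reporter were pinned with compounds (4-point, 1:5 series) and held 24 hrs at 37 deg C. Luminescence was read 10 min after detection reagent.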
VP16 counter: VP16 counterscreen qHTS for inhibitors of ROR gamma transcriptional activity; Drosophila S2 Gal4-VP16 UAS-luciferase, luminescence, 20 h; Potency, µM (top dose mostly 53.6 µM), usual class: inhibitors; 310,000 compounds, 3.5% hits; AID 2546, 2010;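 note: Gal4-VP16 expression switched on by copper sulfate through the metallothionein promoter; nearly all actives have a fitted effect of over 50% in size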
Giardia killer: Small Molecules that selectively kill Giardia lamblia: qHTS; AID 540267, 2011; 340,000 compounds, 0.15% hits; activity change, % at 7.66 µM, hits read low; Giardia lamblia trophozoite viability; in the data active = activity change below about -80%; inconclusive = between about -30% and that limit;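 note: parasites exposed to compound for two days anaerobically before the ATP read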
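ATP-content bioluminescence gauges trophozoite survival. Cells (100/well) receive compound and incubate anaerobically for 48 hrs at 37 deg C; detection reagent follows for 15-30 min at room temperature.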
ELG1 FLuc counter: qHTS screen for small molecules that inhibit ELG1-dependent DNA repair: Hit Confirmation in Cell-Based Luciferin Assay; AID 624247, 2012; shares compounds with ELG1 DNA repair; 350 compounds, 3% hits; cell-free firefly luciferase luminescence counter-screen, ViewLux; Potency, µM (highest dose often 46.1 µM), actives largely listed as inhibitors
ELG1-Luc inh: HTS assay for small molecules that inhibit ELG1-dependent DNA repair in human embryonic kidney (HEK293T) cells expressing luciferase-tagged ELG1: Hit Confirmation. shares compounds with ELG1 DNA repair. 670 compounds, 68% hits. Potency, µM (titrated, usually from 46.1 µM), actives largely listed as inhibitors. HEK293T ELG1-luciferase levels, luminescence; cells co-treated with 5-fluorouridine; note: nearly all actives have a fitted effect of over 55% in size
ELG1-Luc MMS: confirmation of human ELG1 repair inhibitors, MMS stimulated. Potency, µM (series often up to 46.1 µM), most hits filed as inhibitors. shares compounds with ELG1 DNA repair. 670 compounds, 53% hits. HEK293T luciferase-tagged ELG1 level, MMS stimulated; note: nearly all actives have a fitted effect of over 60% in size
ELG1 5-FU: qHTS screen for small molecules that inhibit ELG1-dependent DNA repair: Hit Confirmation with 5FU Viability; cell viability with 5-FU, ELG1-dependent repair; AID 624250, 2012; shares compounds with ELG1 DNA repair; 670 tested, under 10 active; Potency, µM (top dose mostly 46.1 µM), actives largely listed as cytotoxic;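 note: ELG1-luc HEK293T cells cotreated with 5-fluorouridine at 10 µM final; viability measured 16 h after compound addition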
ELG1 MMS viab: qHTS screen for small molecules that inhibit ELG1-dependent DNA repair: Hit Confirmation with MMS Viability. 670 compounds, 33% hits. shares compounds with ELG1 DNA repair. Potency, µM (highest dose often 46.1 µM), hits mostly cytotoxic. AID 624251, 2012. Cell viability with MMS, ELG1-dependent DNA repair;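 note: ELG1-luc HEK293T cells co-treated with 10 µM MMS; viability read 16 h after compound addition; nearly all actives have a fitted effect of over 60% in size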
ELG1 unstim viab: qHTS screen for small molecules that inhibit ELG1-dependent DNA repair: Hit Confirmation with Unstimulated Viability Assay; AID 624252, 2012; cell viability counter-screen, unstimulated, luminescence; shares compounds with ELG1 DNA repair; Potency, µM (series often up to 45.9 µM), usual class: cytotoxic; 900 compounds, 8% hits;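 note: compound exposure lasted 16 hours before reading; nearly all actives have a fitted effect of over 55% in size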
FLuc biochem: qHTS screen for small molecules that inhibit ELG1-dependent DNA repair: Hit Confirmation in Biochemical Luciferin Assay | shares compounds with ELG1 DNA repair | purified firefly luciferase, luminescence counter-screen | Potency, µM (series often up to 57.5 µM), actives largely listed as inhibitors | 350 compounds, 10% hits | AID 624253, 2012
Of the large screens only hits and unclear results are named; the others gave an inactive call (follow-up assays come after a bar, where shown). An excerpt weighted towards active compounds, which were near 7.6% of everything screened. Unless noted, calls come from the whole dose curve; as a rule, active = well fitted curve in the direction sought with a large enough effect; inconclusive = small, poorly fitted or top-dose-only effect, or another doubt; inactive = no such curve, though single readings can be large; an effect the other way counts as inactive or inconclusive.

COc1ccc(S(=O)(=O)NCc2ccncc2)cc1NC(=O)c1ccc(Cl)cc1	ELG1 DNA repair inconclusive (no result: RORg inh, VP16 counter) | ELG1 FLuc counter inactive | ELG1-Luc inh 18µM | ELG1-Luc MMS inconclusive | ELG1 5-FU inactive | ELG1 MMS viab inconclusive | ELG1 unstim viab inconclusive | FLuc biochem inactive
O=c1oc(CCCO)cc2ccc(Br)cc12	none (no result: RORg inh, VP16 counter)
Cc1ccc2sc(NNC(=O)c3cc(=O)c4ccccc4o3)nc2c1C	ELG1 DNA repair inconclusive
C/C(=N\NC(=O)CC1(C)OCCO1)c1cccs1	none
O=C(c1cc2ccccc2o1)N1CCN(S(=O)(=O)c2c(F)cccc2F)CC1	ELG1 DNA repair inconclusive, Giardia killer inconclusive (no result: RORg inh, VP16 counter)
CC(C)(C)C(=O)Nc1ccc(S(=O)(=O)N2CCC(c3nc4ccccc4[nH]3)CC2)cc1	ELG1 DNA repair 3.7µM (no result: RORg inh, VP16 counter) | ELG1-Luc inh 2.5µM | ELG1-Luc MMS inactive | ELG1 5-FU inconclusive | ELG1 MMS viab inactive | ELG1 unstim viab inactive
O=C(N/N=C/c1cc(Br)ccc1OC(=O)c1ccc(Br)cc1)c1ccncc1	ELG1 DNA repair 4.1µM, RORg inh 2.8µM, VP16 counter 5µM | ELG1-Luc inh inconclusive | ELG1-Luc MMS 16µM | ELG1 5-FU inactive | ELG1 MMS viab inconclusive | ELG1 unstim viab inactive
C=CCCC(=O)Nc1nc(C)c(-c2csc(Nc3ccccc3OC)n2)s1	ELG1 DNA repair inconclusive
Cc1cc(OCC(=O)Nc2ccncc2)cc(C)c1Cl	ELG1 DNA repair 2.6µM (no result: RORg inh, p53 reactivation, VP16 counter) | ELG1-Luc inh inconclusive | ELG1-Luc MMS 2.5µM | ELG1 5-FU inactive | ELG1 MMS viab 2.5µM | ELG1 unstim viab inactive
COc1ccccc1CN1CCN(C(=O)c2ccco2)CC1	none
